Screening results as filed in PubChem.
This is a sample that favours compounds with a hit; in the whole collection about 14% have one here.
Pf growth 96h = Primary qHTS for delayed death inhibitors of the malarial parasite plastid, 96 hour incubation | P. falciparum luciferase reporter growth, 96 h | Potency, µM (titrated, usually from 28.7 µM), for the others: at the top dose activity change, negative = inhibition, usual class: inhibitors | 320,000 tested, 6.9% active | AID 504834, 2011; further: potency means the concentration at half of the fitted maximal effect
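P. falciparum expressing integrated firefly luciferase grown in erythrocytes (2% hematocrit, 0.05% parasitemia final) with compounds for 96 hours at 37 C, 5% CO2. Growth inhibition read as loss of luminescence after adding luciferase detection reagent.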
HCMV inh = qHTS Assay for inhibitors of the human cytomegalovirus (HCMV). HFF cells, HCMV-luciferase reporter, 72 h; stronger effect = lower value. activity change, negative = inhibition, % at 57.5 µM. 410,000 tested, 4.5% active; in the data active means activity change below about -60%; inconclusive means no clear call, values can overlap the other calls; inactive means above about -39%
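Two compound doses tested in HFFs infected with HCMV-luciferase, MOI 1 PFU/cell, 72 h at 37C. Lysate luminescence read with OneGlo; data normalized against buffer-only and 10uM Salinomycin inhibitor controls.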
Lassa entry inh = qHTS for Inhibitors of binding or entry into cells for Lassa Virus; Lassa virus pseudotype entry inhibition, cell reporter; Potency, µM (top dose mostly 37.9 µM), without a hit: at the top dose activity change, negative = inhibition, hits mostly inhibitors; 300,000 tested, 1.2% active; calls by dose curve; tested in HEK293 cells; further: potency means the concentration at half of the fitted maximal effect; nearly all actives have a fitted effect of over 50% in size
Pf growth 48h = Primary qHTS for delayed death inhibitors of the malarial parasite plastid, 48 hour incubation | P. falciparum luciferase growth in erythrocytes, 48 h | 310,000 tested, 5.9% active | Potency, µM (top dose mostly 28.7 µM), for the others: at the top dose activity change, negative = inhibition, actives largely listed as inhibitors; further: potency means the concentration at half of the fitted maximal effect
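First compound was added to culture medium, then infected red cells at 0.1% parasitemia and 2% hematocrit (final). After incubation at 37 C under 5% CO2, luciferase detection reagent was dispensed and light output recorded.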
HCV inhibitor = qHTS Assay for Inhibitors of Hepatitis C Virus (HCV) | Huh7.5.1 HCVcc-Cre infection, luciferase reporter, 44 h | Potency, µM (highest dose often 41.8 µM), inactives show at the top dose activity change, negative = inhibition, most hits filed as inhibitors | 340,000 tested, 3.4% active | AID 651820, 2012; further: potency means the concentration at half of the fitted maximal effect
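Antiviral activity was scored by luciferase reporter output from cells infected with HCVcc-Cre (~0.5 moi) in presence of compound, 44 h infection period, cells seeded 1,000/well 4 h prior.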
Marburg entry inh = qHTS for inhibitors of binding or entry into cells for Marburg Virus | Marburg virus pseudotyped entry inhibition, cell reporter | Potency, µM (top dose mostly 37.8 µM), without a hit: at the top dose activity change, negative = inhibition, actives largely listed as inhibitors | 300,000 tested, 1.8% active | AID 540276, 2011; calls by dose curve; tested in HEK293 cells; further: potency means the concentration at half of the fitted maximal effect
* = called active by the depositor; ? = inconclusive; / = no result shown; [ ] = another dose, or the depositor's remark. Unless noted, the call rests on the fitted dose curve; in most records, active means well fitted inhibition curve with a large enough effect; inconclusive means small, poorly fitted or top-dose-only effect, or another doubt; inactive means no such curve, though single readings can be large or run the other way. On the % scale 0 is the no-effect control and ±100 the full control effect.

SMILES	Pf growth 96h	HCMV inh	Lassa entry inh	Pf growth 48h	HCV inhibitor	Marburg entry inh
COc1ccccc1OCC(=O)Nc1cccc(-c2nnc(-c3ccco3)o2)c1	32%[5.75 µM]	121	?	?	?	6.3µM*
Cc1ccc(OCC(=O)NC2CC(C)(C)NC(C)(C)C2)c(C)c1	35%	-4	-21%[46.1 µM]	27%	-3%	-4%[46.1 µM]
Cc1cccc(C)c1NC(=O)CN(C)C(=O)c1ccccc1Sc1ccccc1C#N	?	-20	/	9.3µM*	-6%	/
CC(CO)NC(=O)C1C=C2c3cccc4[nH]cc(c34)CC2N(C)C1 (stereo not drawn)	?	/	/	-8%	/	/
CN1CCN(C(=O)C(=O)Nc2c3c(nn2-c2ccc(F)cc2)CSC3)CC1	/	13	5%[46.1 µM]	/	/	/
COC(=O)c1c(NC(=O)c2ccc(S(=O)(=O)N3CCCCC3)cc2)sc2c1CCN(C)C2	/	-2	0%[46.1 µM]	/	/	/
C[C@H](O)[C@@H]1C(=O)N2CCc3c([nH]c4ccccc34)[C@@H]2C[C@@H]1N(C)C(=O)Nc1cc(Cl)cc(Cl)c1	/	-6	/	/	/	/
COc1ccc(OC2C(=O)N(CCc3ccc(OC)c(OC)c3)C2c2ccc3c(c2)OCO3)cc1 (stereo not drawn)	?	-8	?	?	?	?
O=C(CSc1nnc(CCCN2C(=O)c3cccc4cccc(c34)C2=O)n1-c1ccccc1)N1CCCCC1	?	-33	-10%	12µM*	-1%	?
CCN(CC)CCn1c2c(c(SCC(=O)Nc3nc(C)cs3)nc1=O)CCCC2	?	-80*	3%	?	?	?
COc1cccc2sc(Nc3nc(-c4ccccn4)cs3)nc12	?	/	/	0.47µM*	/	/
COc1ccc(/C=C/c2cccc[n+]2C)c(O)c1	187%	-32	/	?	8.9µM*	/
CC(C(=O)Nc1ccc2c(c1)OCO2)N(C)CC(=O)Nc1ccc(Cl)cc1 (stereo not drawn)	/	-3	0%	/	-11%	?
O=C(CN1C(=O)NC(Cc2ccccc2)C1=O)Nc1ccc(OC(F)F)cc1 (stereo not drawn)	13µM*	-8	-3%	7%	13%	?
CCCSc1ccc([C@@H]2[C@H]3C(=O)N(CC)C(=O)[C@H]3[C@]3(C(=O)OC)CCCN23)cc1OC	?	4	/	?	10%	/
Cc1ccccc1Nc1c(-c2ccc(N3CCOCC3)cc2)nc2ccc(Br)cn12	/	19	-26%[46.1 µM]	/	/	-13%[46.1 µM]
O=C(NC1CCCC1)c1cc(Nc2cccc(C(F)(F)F)c2)nc2ccccc12	/	-5	3%[46.1 µM]	/	/	/
Clc1ccc(-n2nnnc2-c2ccccc2)cc1	17%	3	12%	0%	15%	9%
CCCSc1ccc([C@@H]2[C@@H]3C(=O)N(C)C(=O)[C@@H]3[C@]3(C(=O)OC)CCCCN23)cc1OC	?	5	/	13µM*	-25%	/
C=CCSC1=N/C(=C\c2sccc2C)C(=O)S1	64%	-6	-3%	17%	-16%	10%
Cc1ccc(C(=O)c2cnc3ccccc3c2-c2ccccc2)cc1	10µM*	?	-21%	13µM*	?	-13%
Cn1c(=O)[nH]c(=O)c2c1nc(N1CCCC1)n2CCCSc1nnnn1-c1ccccc1	6.6µM*	46	-9%	?	15%	1%
NC(=S)Nc1ncc(C(F)(F)F)cc1Cl	15%	-92*	15%	31%	-14%	-15%[46.1 µM]
Cc1ccc(/C=C/c2onc(C)c2S(=O)(=O)N2CCC(C(=O)N3CCN(c4ccccc4F)CC3)CC2)cc1	/	-6	?	/	/	/
CN(C)S(=O)(=O)c1cccc2c1C(=O)c1ccccc1C2=O	10µM*	-10	-3%	12µM*	-2%	-10%
SMILES	Pf growth 96h	HCMV inh	Lassa entry inh	Pf growth 48h	HCV inhibitor	Marburg entry inh
CN(CC(=O)Nc1ccc(Cl)c(C(F)(F)F)c1)C(=O)c1cccc2cccnc12	?	?	-9%	?	-29%	?
COc1ccc(N2CCN(C(=O)CCC(=O)N3CCOc4ccc(Cl)cc43)CC2)cc1	?	-99*	/	-10%	?	/
Cc1ccc2nc(N3CCC(C(=O)N4CCN(c5cccc(Cl)c5)CC4)CC3)[nH]c2c1	/	0	?	/	/	/
COc1ccc(-c2cc(=O)oc3c(C)c(OC(C)C(=O)Nc4ccc(CN5CCOCC5)cc4)ccc23)cc1 (stereo not drawn)	3.7µM*	?	/	7.4µM*	13µM*	/
CC1CC(C)CN(C(=O)c2ccc3ccccc3c2)C1 (stereo not drawn)	?	-27	-18%[46.1 µM]	0.83µM*	?	-20%
CC(C)c1ccc(OCC(=O)NC2CC(C)(C)NC(C)(C)C2)c(Br)c1	-3%	-40	/	?	11µM*	/
O=C(NC(=S)Nc1cccc(Cl)c1Cl)C1CC1	3%	-28	/	12µM*	-16%	/
COc1ccc(OC)c(Nc2c3c(nc4ccccc24)CCC3)c1	?	-79*	?	?	?	2.8µM*
CCCCNC1=CC(=O)C(=O)c2ccccc21	-13%	-35	?	0%	11µM*	16µM*
CCN(CC)C(=O)COc1ccc(-c2nnc(Nc3ccc(OC)c(C(=O)NC)c3)c3ccccc23)cc1	10µM*	29	?	?	-19%	-10%[46.1 µM]
CC(C)N(Cc1ccccc1)S(=O)(=O)c1ccc(N2CCCCS2(=O)=O)cc1	/	-32	?	/	/	/
O=C(c1ccncc1)N1CC(=O)N2[C@H](CO)[C@H](c3ccc(Br)cc3)[C@@H]2C1	/	-13	/	/	/	/
O=[N+]([O-])c1ccc(N/N=C/c2cccc(O)c2)cc1	?	122	3%[46.1 µM]	88%	?	?
CCc1ccc(NC(=O)CSc2ccc(-c3sc(-c4ccccc4)nc3C)nn2)cc1	/	8	-17%[46.1 µM]	/	/	/
O=C(c1cccc(S(=O)(=O)N2CCOCC2)c1)N(Cc1ccco1)Cc1cccs1	?	-34	/	?	-16%	/
O=C(NCCCCc1ccccc1)Nc1cccc(F)c1	?	?	?	?	-10%	5%[46.1 µM]
Oc1c(C(Nc2cccc(C(F)(F)F)c2)c2cccnc2)ccc2cccnc12 (stereo not drawn)	3.7µM*	-33	?	9.3µM*	11µM*	?
CCCc1c(-c2ccc(F)cc2F)ncn1Cc1ccccc1OC	/	-78*	/	/	/	/
O=C(Cc1cccs1)N[C@@H]1c2ccccc2CC[C@@H]1OCc1ccccc1	/	-17	/	/	6%	/
O=C(O)C=Cc1c[nH]c2nccnc12	/	-4	/	/	/	/
COc1ccc(/C=N/n2cnnc2SCc2ccccc2)cc1	10%	7	?	?	-7%	-17%[46.1 µM]
c1cc2ccc3ccc(CN4CCOCC4)c4ccc(c1)c2c34	?	12	17%	32%	10µM*	19%
Cc1ccc(-c2cn(-c3cccc(Cl)c3)c(S(=O)(=O)CC(=O)Nc3cccc(C)c3)n2)cc1	/	70	?	/	/	?
Cc1cc(C(=O)COC(=O)Cc2n[nH]c(=O)c3ccccc23)c(C)n1-c1ccc2c(c1)OCO2	?	-21	?	6.6µM*	-9%	-23%
CC(C)(C)OC(=O)N1CC2(CCCCC2)CC1Cc1ccc(C(F)(F)F)cc1 (stereo not drawn)	/	-13	/	/	/	/
Cc1ccc(S(=O)(=O)N2CCN(Cc3nc4ccc(C)cc4o3)CC2)c(C)c1	/	-28	-19%[46.1 µM]	/	/	/
C=CCN1C=C2C(=O)C(C)(OC(=O)C3CCCC3)C(=O)C=C2C=C1c1ccsc1 (stereo not drawn)	?	23	/	?	-58%	21%[14.2 µM]
